Compound activity: PubChem BioAssay, National Center for Advancing Translational Sciences (NCATS)
Hits are enriched below; roughly 14% of the tested compounds scored in any of these assays.
HCMV inh – qHTS Assay for inhibitors of the human cytomegalovirus (HCMV) | activity change, negative = inhibition, % at 57.5 µM | HFF cells, HCMV-luciferase reporter, 72 h; active compounds read low | 4.5% of 410,000 active; in the data active = activity change below about -60%; inconclusive = no clear call, values can overlap the other calls; inactive = above about -39%
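Two compound doses tested in HFFs infected with HCMV-luciferase, MOI 1 PFU/cell, 72 h at 37C. Lysate luminescence read with OneGlo; data normalized against buffer-only and 10uM Salinomycin inhibitor controls.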
Pf growth 48h – Primary qHTS for delayed death inhibitors of the malarial parasite plastid, 48 hour incubation | P. falciparum luciferase growth in erythrocytes, 48 h | Potency, µM (series often up to 28.7 µM), for the others: top-dose activity change, negative = inhibition, hits mostly inhibitors | 5.9% of 310,000 active | AID 504832, 2011; also: potency is read from the fitted curve at half-maximal effect
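A one-generation exposure of luciferase-tagged malaria parasites in RPMI 1640/Albumax erythrocyte culture, 37 C and 5% CO2. Inhibition is inferred from decreased luminescence after adding detection reagent.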
Sm TGR block – qHTS Assay for the Inhibitors of Schistosoma Mansoni Peroxiredoxins; Schistosoma mansoni thioredoxin glutathione reductase (TGR), Q962Y6; purified TGR, DTNB reduction, TNB absorbance 405 nm; Potency, µM (series often up to 114 µM), inactives show at the top dose activity change, negative = inhibition, most hits filed as inhibitors; 3% of 360,000 active; also: potency is read from the fitted curve at half-maximal effect; nearly all actives have a fitted effect of over 60% in size
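First, TGR (20 nM dispensed) and NADPH were mixed with compound. Second, a 15 min room-temperature incubation followed. Third, further NADPH and then DTNB were added to start the reaction. Finally, TNB absorbance was monitored kinetically.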
Pf growth 96h – Primary qHTS for delayed death inhibitors of the malarial parasite plastid, 96 hour incubation; P. falciparum luciferase reporter growth, 96 h; Potency, µM (series often up to 28.7 µM), inactives show at the top dose activity change, negative = inhibition, most hits filed as inhibitors; 6.9% of 320,000 active; AID 504834, 2011; also: potency is read from the fitted curve at half-maximal effect
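Erythrocytes infected with luciferase-expressing P. falciparum were dispensed at 2% hematocrit and 0.05% parasitemia (final), then incubated with compounds 96 hours at 37 C in 5% CO2. Luminescence after detection reagent addition reported growth.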
FBPA Giardia inh – qHTS Assay for Inhibitors of Fructose-1,6-bisphosphate Aldolase from Giardia Lamblia; purified Giardia FBPA; Potency, µM (top dose mostly 59.6 µM), without a hit: at the top dose activity, negative = inhibition, most hits filed as inhibitors; A8B2U2; 0.71% of 290,000 active; also: potency is read from the fitted curve at half-maximal effect; nearly all actives have a fitted effect of over 55% in size
Target sequence (A8B2U2 whole entry, looked up): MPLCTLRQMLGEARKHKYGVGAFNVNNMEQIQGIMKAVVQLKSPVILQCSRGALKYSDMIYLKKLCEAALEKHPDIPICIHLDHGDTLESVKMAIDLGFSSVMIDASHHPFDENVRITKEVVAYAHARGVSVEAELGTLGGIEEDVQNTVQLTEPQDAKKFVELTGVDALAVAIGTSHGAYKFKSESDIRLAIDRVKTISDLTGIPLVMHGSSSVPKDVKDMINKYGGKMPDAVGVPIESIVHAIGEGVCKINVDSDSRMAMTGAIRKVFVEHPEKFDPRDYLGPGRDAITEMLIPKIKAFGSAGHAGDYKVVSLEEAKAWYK
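40 nM FBPA preincubated 10 min at RT with compound (up to 57.5 uM final), then substrate plus GAPDH/TPI/NAD/arsenate coupling and diaphorase/resazurin added. Fluorescence read after 20 min at RT, 525/598 nm.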
* = called active by the depositor; ? = inconclusive; nt = no result shown; [ ] = remark or other dose. Unless noted, calls follow the shape of the dose curve; as a rule, active = well fitted curve in the direction sought with a large enough effect; inconclusive = small, poorly fitted or top-dose-only effect, or another doubt; inactive = no such curve, though single readings can be large; an effect the other way counts as inactive or inconclusive. % is scaled to controls: 0 for no effect and ±100 for the full control effect.

SMILES | HCMV inh | Pf growth 48h | Sm TGR block | Pf growth 96h | FBPA Giardia inh
C=CCn1c(=O)c2ccccc2n2c(SCC(=O)Nc3sc(C(=O)N(CC)CC)c(C)c3C(=O)OCC)nnc12 | ? | 11.7µM* | -9.9% | 0.0% | 20.7%
S=c1[nH]nc(-c2ccco2)n1/N=C/C(Cl)=C/c1ccccc1 | ? | 5.22µM* | -36.0% | 64.9% | 3.8%
C#CCOCCOCCOCCNc1nc(N2CCN(C(=O)[C@H]([C@@H](C)CC)n3cc(CCCN=C(N)N)nn3)CC2)nc(N2CCN(C(=O)[C@H](CCCCN)n3cc(CCC(=O)O)nn3)CC2)n1 | 2.9 | 6.9% | -3.7% | -0.3% | 0.4%
NCCCn1c(C(=O)c2cc(Cl)c(N)c(Cl)c2)c2ccccc2[n+]1[O-] | 69.5 | ? | 35.5µM* | ? | nt
CCOC(=O)C1=C(CN(CC)Cc2ccccc2)NC(=O)NC1c1ccc(OC(C)C)cc1 (centres undefined) | ? | nt | 7.3% | nt | nt
COc1ccc(C2=NN(C(=O)c3cccs3)C(c3ccccc3O)C2)cc1 (centres undefined) | -94.8* | 10.4µM* | 1.5% | ? | 9.1%
O=[N+]([O-])c1cccc(CON=Cc2ccccc2O)c1 | 51.1 | nt | nt | nt | nt
CC(C)(C)C1c2[nH]c3ccccc3c2CCN1Cc1cccc(OCCO)c1 (centres undefined) | 23.0 | 26.6% | -7.3% | ? | 0.1%
O=C(NN=Cc1ccccc1O)C(O)(c1ccccc1)c1ccccc1 | 1.9 | nt | nt | nt | nt
CCCN(C(=O)c1cc2c(s1)-c1ccccc1OC2)c1ccccc1F | -8.2 | nt | -0.1% | nt | nt
CCOC(=O)CSC(=S)NC(=O)c1ccc(OC)cc1 | -86.9* | 14.1% | 8.91µM* | 22.4% | ?
O=C(Nc1ccc(O)cc1)/C(=C\c1cccs1)NC(=O)c1ccccc1 | 31.8 | -8.0% | 6.0% | 36.3% | 1.8%
COC(=O)c1ccc(NC(=O)COc2ccc(N(C)S(=O)(=O)c3ccc(C)cc3)cc2)cc1 | -0.5 | ? | 3.6% | ? | nt
CCOC(=O)c1cccc(NC(=O)c2cn(-c3cccc(OC)c3)c(=O)c3ccccc23)c1 | ? | nt | 6.4% | nt | nt
COC(=O)c1onc(-c2ccccc2)c1C(=O)OC | 2.7 | 13.1% | 0.0% | 8.9%[5.75 µM] | -4.5%
Cc1nc2c(sc3nc4c(cc32)COC(C)(C)C4)c(=O)n1CC(=O)NCc1ccco1 | 17.5 | 125.3% | 39.8µM* | ? | -0.6%
Cc1cc(C)c(NC(=O)c2cccc3c2C(=O)N(C2CCCCC2)C3)c(C)c1 | nt | 0.0% | -7.8% | 44.3% | nt
COC(=O)[C@H]1C[C@H]2CC[C@H](O)C[C@H]2N1Cc1c(F)cccc1Cl | nt | nt | nt | nt | -5.8%
CC(=C/c1ccccc1)/C=N/Nc1nc(N2CCCCC2)nc(N2CCCCC2)n1 | -18.8 | 3.4% | -8.2% | ? | -0.3%
CC(C)CN1CCN(CC#Cc2ccccc2)CC1CCO (centres undefined) | 37.3 | 27.5% | -30.4% | 11.7µM* | 0.1%
Nc1nonc1-n1nnc(C(=O)N/N=C/c2ccc(F)cc2)c1-c1ccc2c(c1)OCO2 | 0.0 | 0.117µM* | 3.7% | 0.0657µM* | nt
Cc1nnsc1SCC(=O)O | -98.9* | 43.0% | 3.9% | 0.0% | -0.2%
CC1=C(C(=O)Nc2ccccc2C)C(c2ccccc2)NC(=O)N1 (centres undefined) | 7.4 | nt | 0.0% | -12.1% | 4.1%
COc1ccc(/C=N/NC(=O)c2cc3c(OC)ccc(OC)c3[nH]2)cc1O | ? | 3.7µM* | 6.0% | ? | -11.2%
O=C(NCCN1CCCCC1)c1ccc(Oc2cc(Cl)cc(Cl)c2)o1 | -28.1 | 7.38µM* | -15.2% | 4.65µM* | -10.7%
SMILES | HCMV inh | Pf growth 48h | Sm TGR block | Pf growth 96h | FBPA Giardia inh
Cc1cc(-c2csc(N)n2)c(C)n1-c1ccc(Cl)c(Cl)c1 | -18.5 | 4.2% | -17.2% | -27.3% | -8.9%
CC[C@H](C)[C@@H](CN[C@H](C)CNC)NCCC(c1ccccc1)c1ccccc1 | -97.0* | ? | -29.8% | ? | 24.7%
CC1CCCCN1CC(=O)Nc1ccc2c(c1)OCO2 (centres undefined) | -13.0 | 3.8% | -6.2% | 18.9% | nt
COc1ccc(CNC(=O)CSc2nnc3c(n2)[nH]c2ccc(F)cc23)cc1 | -70.7* | 2.4% | -16.4% | -4.2% | -22.6%
O=[N+]([O-])c1ccc(Cl)c2c1C1C=CCC1C(c1ccccn1)N2 (centres undefined) | -8.8 | ? | 20µM* | -23.7% | ?
COCCn1c(C)cc(C(=O)COC(=O)c2ccc[nH]c2=O)c1C | -64.6* | 60.9% | 2.0% | 204.8% | 3.8%
FC(F)(F)c1nc(=S)c2ccccc2[nH]1 | -2.8 | 34.3% | 2µM* | ? | ?
CC1CC(NC(=O)c2c(O)nc3ccccn3c2=O)CC(C)(C)C1 (centres undefined) | -38.2 | nt | nt | nt | nt
CC(CCc1ccccc1)NC(=O)c1ccccc1Cl (centres undefined) | 56.5 | ? | -10.3% | 9.28µM* | -1.2%
CCC12CN(C(=O)c3ccc(C)cc3)CC(CC)(CN(C(=O)c3ccc(C)cc3)C1)C2=O | -20.0 | ? | 7.4% | 59.3% | 2.1%
Cc1ccc(-c2cc(C(=O)O)c3cc(Br)ccc3n2)o1 | 17.9 | 16.3% | 2µM* | 1.5% | ?
CCC(Cc1ccccc1)NC(=O)Cn1ncc2c3ccccc3n(Cc3ccccc3)c2c1=O (centres undefined) | -98.8* | nt | 1.1% | nt | nt
Cc1ccc(S(=O)(=O)N2CCN(C)CC2)c(C)c1 | 7.3 | -0.7% | 8.7% | 2.62µM* | 5.4%
CC(C)C(=O)NC(c1ccco1)c1ccc2cccnc2c1O (centres undefined) | -101.8* | 2.08µM* | -11.8% | 28.5% | ?
O=C(c1ccc2nsnc2c1)N1CCN(c2ccc([N+](=O)[O-])cc2)CC1 | 0.0 | -22.1% | -19.1% | ? | -11.4%
CC1OCC23CC[C@@]4(C)CCC(C)(C)C[C@H]4[C@]2(C)CCC12C3CC[C@@]1(C)C2C(=O)CC(=O)[C@@H]1C (some centres undefined) | nt | nt | nt | nt | 5.2%
CC(C)CCn1c(N2CCN(Cc3ccccc3)CC2)nc2c1c(=O)[nH]c(=O)n2C | nt | ? | -0.2% | ? | -2.4%
Cc1cc(C)cc(NC(=O)Nc2ccc3nc(N4CCN(C)CC4)cc(C)c3c2)c1 | -7.3 | nt | 8.0% | nt | nt
COc1ccc(OC)c(/C=C/C(=O)OCC(=O)NCc2cccs2)c1 | -20.1 | -17.6% | -6.0% | ? | nt
CCN1CC2=C(OC(N)=C(C#N)C2c2ccccc2)/C(=C\c2ccccc2)C1 (centres undefined) | -18.4 | 10.4µM* | ? | nt | ?
COc1ccc(CCNC(=O)CN2C(=O)c3cccc4cccc(c34)C2=O)cc1OC | -28.8 | 12.4% | nt | 10.4µM* | 2.4%
CCS(=O)(=O)NCCc1cc2c(OC)ccc(OC)c2[nH]c1=O | -6.9 | -24.4% | 1.2% | 2.08µM* | -1.1%
CCC1S/C(=N/N=C/c2ccco2)N(Cc2ccc(F)cc2)C1=O (centres undefined) | 5.5 | ? | ? | ? | -3.6%
CCOC(=O)C(=O)NCc1ccc(/C=C2/N=C(C)C(C(=O)OCC)=C2O)o1 | -14.7 | 22.0% | 31.6µM* | 12.2% | ?
O=C(NC(=S)Nc1ccc(N2CCOCC2)c(Cl)c1)C(c1ccccc1)c1ccccc1 | 44.0 | 16.3% | 0.4% | ? | 20.3%
O=C(Nc1nnc(C2=COCCO2)o1)c1ccc(Cl)cc1 | -38.9 | 1.1% | -16.1% | ? | 19.9%
CCOC(=O)c1sc(NC(=O)CSc2nc3c(c(=O)n2-c2ccc(C)cc2)SCC3)c(C(=O)OCC)c1C | -19.1 | ? | -6.2% | 11.7µM* | -4.1%
